High-throughput results from PubChem.
Pf Dd2 growth: blocks in vitro growth of P. falciparum Dd2; P. falciparum Dd2 growth, SYBR Green, 72 h; Potency, µM (highest dose often 28.9 µM), hits mostly inhibitors; 120,000 tested, 4.3% active; active = well fitted inhibition curve with a large enough effect; note: nearly all actives have a fitted effect of over 65% in size
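Readout: SYBR Green fluorescence, 485 nm excitation, 535 nm emission, after ~16 h lysis at 37C. Before that, Dd2-infected red cells (2.5% hematocrit) grew 72 h with compound, 29 uM top final concentration.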
Large screens that a line does not name were inactive. Many of the other results were omitted from the sample, so hits are more common in it than they were.

CNC(=O)c1c(NC(=O)c2ccc(S(=O)(=O)N3CCC(C)CC3)cc2)sc2c1CCC2	none
CCOc1ccc2c(n1)CCN(C(=O)Nc1ccc(C)cc1C)C2	none
CCN(CC)CCOC(=O)c1ccc(NC(=O)c2cc3c(=O)n(CC)c4ccccc4c3s2)cc1	Pf Dd2 growth 0.79µM
CCOc1ccc(CC(=O)NC2CCN(c3cc(-c4ccccc4)[nH]n3)C2)cc1OCC (stereo not drawn)	Pf Dd2 growth 7.94µM
O=C(c1ccc2c(c1)N(Cc1cccc(Cl)c1)C(=O)c1ccccc1S2(=O)=O)N1CCCC1	none
COCCN1CCC2(CCC1=O)CN(Cc1cccc(Cl)c1)CCN2C (stereo not drawn)	none
COC(=O)[C@@H]1Cc2c([nH]c3ccccc23)[C@H]2C[C@@H](N3CCOCC3)C[C@@H](c3ccc(F)cc3)N21	none
CC(C)C[C@@H]1N[C@H](C(=O)O)Cc2cn(Cc3ccncc3)c3cccc1c23	none
O=C(Cn1ncc2c3ccccc3n(Cc3ccc(Cl)cc3)c2c1=O)NCCCc1ccccc1	none
c1ccc(-c2nnc3ccc(-c4ccoc4)nn23)nc1	none
Cc1ccc(NC(=O)N(Cc2cn(C)c3ccccc23)C2CCCCC2)cc1C	Pf Dd2 growth 3.5µM
NC(=O)CO[C@@H]1CO[C@H]2[C@@H]1OC[C@@H]2NC(=O)NCc1ccccc1	none
COc1cccc(S(=O)(=O)N2CCC(Cc3nncn3C)CC2)c1	none
CCN(Cc1nccn1C)C(=O)c1cc(-c2cnc(C)nc2)nc2ccc(F)cc12	none
COc1cc(NC(=O)N2CC(c3noc(-c4ccccc4)n3)C2)cc(OC)c1OC	none
CNC(=O)C1(N2CCC[C@H]2C(=O)N2CCOCC2)CCCCC1	none
C#CCN[C@H]1C[C@@H]2c3[nH]c4ccccc4c3C[C@@H](C(=O)OC)N2[C@H](c2ccc(F)cc2)C1	Pf Dd2 growth 13µM
O=C(O)c1ccc(CN2CCC(c3cc(N4CCCC4)ncn3)CC2)cc1	none
COc1ccccc1CCN1CCCC(CN(C)C(=O)CN2C(=O)CNC2=O)C1 (stereo not drawn)	none
Cc1ccc(-c2ccc3ncn(Cc4ccccn4)c(=O)c3n2)c(C)c1	none
Cc1cnc(C(=O)NC2C[C@H]3CC[C@@H](C2)N3S(=O)(=O)c2ccccc2)cn1 (stereo partly drawn)	none
Cc1cn2nnc(C(=O)NC(C)CCc3ccccc3)c2c(=O)[nH]1 (stereo not drawn)	none
O=C(Cc1ccccc1)N1CCC2(CC1)CN(c1ccncn1)CC2CO (stereo not drawn)	none
CCOC(=O)N1CCC(NC(=O)c2cnn(-c3ccc(F)cc3F)c2C2CCN(C(=O)OC(C)(C)C)CC2)CC1	Pf Dd2 growth 3.55µM
Cc1cn2nc(C(=O)NCc3ccc(F)cc3F)cc2c(=O)[nH]1	Pf Dd2 growth 3.2µM
COCCN1C(=O)c2cccn2CC1CNC(=O)COc1ccccc1 (stereo not drawn)	none
Cn1nccc1C(=O)N1CCC(N2CC(OCC3CC3)C23CCOCC3)CC1 (stereo not drawn)	none
O=C(CN1CCn2nc(C(O)C3CC3)cc2C1)N1CCc2ccccc21 (stereo not drawn)	none
O=C(Cn1c2ncccc2c(=O)n1-c1ccccc1)Nc1ccc(F)c(F)c1	none
CNC(=O)c1cc(S(=O)(=O)N2CCc3c(nc[nH]c3=O)C2)cs1	none
COC(=O)[C@@H]1Cc2c([nH]c3ccccc23)[C@H]2C[C@@H](NC(C)C)C[C@@H](c3ccc(C)cc3)N21	none
COc1cc(OC)c(NC(=O)c2cnn(-c3cccc(Cl)c3C)c2C2CCN(C(=O)OC(C)(C)C)CC2)cc1Cl	Pf Dd2 growth 3.5µM
CN1CCC(Cc2ccc(C(=O)O)cc2)CC1	none
O=C1NCCOCCCN(S(=O)(=O)c2ccccc2)[C@H]2CCC[C@@H]12	none
COC(=O)c1ccc(OCC2c3cc(OC)c(OC)cc3CCN2C(=O)Cc2ccc(OC)cc2)cc1 (stereo not drawn)	Pf Dd2 growth 10µM
O=C(C1COc2ccccc2O1)N(Cc1cccnc1)c1nc2ccc(F)cc2s1 (stereo not drawn)	none
COc1ccc(-c2nccn3cc(C(=O)NCc4cccnc4)nc23)cc1	none
CCCc1nnc(NC(=O)C2c3ccccc3C(=O)N(CCOC)C23CCCCC3)s1 (stereo not drawn)	Pf Dd2 growth 10µM
Cn1cnc([S+](=O)([O-])N2CCCC(c3nnc4n3C(C(=O)O)CC4)C2)c1 (stereo not drawn)	none
COc1ccc(-c2ccc3nc(-c4ccccc4Br)oc3c2)c(OC)c1OC	none
CCC(=O)N1CCc2cc(S(=O)(=O)CCC(=O)N3CCN(c4cccc(Cl)c4)CC3)ccc21	none
Cc1ccc(CN2CC[C@H](c3nnc(Cc4ccccc4)o3)C2)cc1	none
COc1ccc(-c2nc3n(n2)C(c2cccc(C)c2)C(C(N)=O)=C(C)N3)cc1OC (stereo not drawn)	none
CN(Cc1nc(-c2ccccc2)cs1)C(=O)c1cccc(-n2cnnc2)c1	none
